# Inconclusive results are not listed. Active and inactive are the calls of the source. Rule for the calls: active = hit-call score of the fitted dose curve at least 0.9, where 1 is the maximum; inconclusive = response in the unintended direction; inactive = score below 0.9.
# Target: human Matrix Metalloproteinase-2 (MMP2), MMP2 (gene 4313) (UniProt P08253)
# Assay: NVS_ENZ_hMMP2: NovaScreen (NVS) Enzymatic Assay for human Matrix Metalloproteinase-2 (MMP2) (AID 2283184)
# Experimental: NVS_ENZ_hMMP2 is a biochemical, single-readout assay that uses extracted gene-proteins in a cell-free assay. Measurements were taken 1 hour after chemical dosing in a 96-well plate.NVS_ENZ_hMMP2 is one of one assay component(s) measured or calculated from the NVS_ENZ_hMMP2 assay. It is designed to make measurements of enzyme activity, a form of enzyme reporter, as detected with fluorescence intensity signals by Fluorescence technology.Data from the assay component NVS_ENZ_hMMP2 was analyzed into 1 assay endpoint. This assay endpoint, NVS_ENZ_hMMP2, was analyzed in the positive analysis fitting direction relative to DMSO as the negative control and baseline of activity. Using a type of enzyme reporter, loss-of-signal activity can be used to understand changes in the enzymatic activity as they relate to the gene MMP2. Furthermore, this assay endpoint can be referred to as a primary readout, because this assay has produced multiple assay endpoints where this one serves a enzymatic activity function. To generalize the intended target to other relatable targets, this assay endpoint is annotated to the protease intended target family, where the subfamily is matrix metalloproteinase.
# Binding assays used specific radioligands (tritiated, iodinated) with non-radioactive competitive displacement ligands in agonist or antagonist protocols (as indicated) and various reference compounds and inhibitors to titrate specific binding to receptors and transporters. Most enzyme assays (CYPs, kinases, phosphatases, proteases, HDACs) used recombinant protein and specific substrates (fluorescence mostly, some colorimetric and radioactive) and inhibitors, followed by a biochemical separation of substrate and product. All assays for the biochemical HTS were initially run in duplicate at a single concentration (10 uM for CYP450 assays and 25 uM for all others). […] Each assay was run with positive and negative controls, and concurrent controls on every plate. The follow-up (secondary) screen tested active chemical-pairs in concentration series, as well as a few additional assays not tested in the primary screen, some selected negative inactives, and several cases re-run in the concentration series for confirmatory purposes.
# Sequence of human Matrix Metalloproteinase-2 (MMP2), MMP2 (gene 4313) (P08253 whole entry, looked up): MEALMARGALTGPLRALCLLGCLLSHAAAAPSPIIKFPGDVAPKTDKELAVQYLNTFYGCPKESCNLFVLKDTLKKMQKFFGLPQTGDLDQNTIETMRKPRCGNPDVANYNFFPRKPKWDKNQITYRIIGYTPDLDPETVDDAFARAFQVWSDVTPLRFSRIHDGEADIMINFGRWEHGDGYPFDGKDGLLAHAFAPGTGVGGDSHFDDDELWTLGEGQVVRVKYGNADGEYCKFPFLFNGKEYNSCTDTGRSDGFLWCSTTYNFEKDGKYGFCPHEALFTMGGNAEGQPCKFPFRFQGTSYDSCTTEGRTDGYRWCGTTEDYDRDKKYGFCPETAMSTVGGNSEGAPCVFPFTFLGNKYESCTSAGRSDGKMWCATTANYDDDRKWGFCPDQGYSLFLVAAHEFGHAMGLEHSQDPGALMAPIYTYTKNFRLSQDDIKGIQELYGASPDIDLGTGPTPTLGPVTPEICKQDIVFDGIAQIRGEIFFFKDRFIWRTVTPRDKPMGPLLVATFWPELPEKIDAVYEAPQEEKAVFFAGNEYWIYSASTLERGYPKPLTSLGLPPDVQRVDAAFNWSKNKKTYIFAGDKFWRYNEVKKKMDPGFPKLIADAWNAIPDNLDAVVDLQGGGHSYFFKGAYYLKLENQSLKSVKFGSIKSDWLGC
Structure (SMILES),outcome,AC50
Cc1ccc(-c2cc(C(F)(F)F)nn2-c2ccc(S(N)(=O)=O)cc2)cc1,inactive,
Cc1cc(Cc2ccc(N)c(C)c2)ccc1N,inactive,
c1ccc2occc2c1,inactive,
Nc1nc(=S)c2[nH]cnc2[nH]1,,18.8 µM (active)
O=C1c2c(O)cccc2Cc2cccc(O)c21,,10.2 µM (active)
Cn1cnc2c1c(=O)[nH]c(=O)n2C,inactive,

# Target: human Matrix Metalloproteinase-3 (MMP3), MMP3 (gene 4314) (UniProt P08254)
# Sequence (P08254 whole entry, looked up): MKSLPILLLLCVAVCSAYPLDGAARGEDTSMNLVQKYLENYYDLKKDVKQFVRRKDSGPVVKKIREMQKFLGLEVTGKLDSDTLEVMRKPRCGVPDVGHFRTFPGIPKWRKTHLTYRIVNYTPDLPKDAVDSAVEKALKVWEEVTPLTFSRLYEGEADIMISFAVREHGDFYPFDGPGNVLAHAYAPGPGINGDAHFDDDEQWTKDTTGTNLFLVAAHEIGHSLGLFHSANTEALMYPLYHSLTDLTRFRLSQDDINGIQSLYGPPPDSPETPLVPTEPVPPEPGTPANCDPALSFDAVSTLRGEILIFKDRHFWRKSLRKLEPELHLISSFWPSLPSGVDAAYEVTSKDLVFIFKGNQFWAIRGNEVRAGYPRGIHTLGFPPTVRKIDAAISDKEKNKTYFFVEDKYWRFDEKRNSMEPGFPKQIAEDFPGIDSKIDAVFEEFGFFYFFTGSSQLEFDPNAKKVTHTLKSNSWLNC
# Assay: NVS_ENZ_hMMP3: NovaScreen (NVS) Enzymatic Assay for human Matrix Metalloproteinase-3 (MMP3) (AID 2283185)
# Procedure, shortened: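 Fluorescent substrate turnover by recombinant MMP3 read after 1 h, signal loss scored against DMSO. Compounds first run in duplicate at 25 uM single dose, then actives confirmed by concentration series.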
row,Structure (SMILES),AC50
1,O=C1c2c(O)cccc2Cc2cccc(O)c21,8.87 µM (active)
2,CCCCc1nc2cccnc2n1Cc1ccc(-c2ccccc2-c2nnn[nH]2)cc1,22.9 µM (active)
3,O=C(O)c1[nH]n(-c2ccc(S(=O)(=O)O)cc2)c(=O)c1N=Nc1ccc(S(=O)(=O)O)cc1,23.6 µM (active)
4,CCc1cc(C2=C(C(=O)O)N(c3ccccc3C(F)(F)F)S(=O)(=O)c3ccccc32)cc2c1OCO2,25 µM (active)

# Target: human Matrix Metalloproteinase-9 (MMP9), MMP9 (gene 4318) (UniProt P14780)
# Sequence (P14780 whole entry, looked up): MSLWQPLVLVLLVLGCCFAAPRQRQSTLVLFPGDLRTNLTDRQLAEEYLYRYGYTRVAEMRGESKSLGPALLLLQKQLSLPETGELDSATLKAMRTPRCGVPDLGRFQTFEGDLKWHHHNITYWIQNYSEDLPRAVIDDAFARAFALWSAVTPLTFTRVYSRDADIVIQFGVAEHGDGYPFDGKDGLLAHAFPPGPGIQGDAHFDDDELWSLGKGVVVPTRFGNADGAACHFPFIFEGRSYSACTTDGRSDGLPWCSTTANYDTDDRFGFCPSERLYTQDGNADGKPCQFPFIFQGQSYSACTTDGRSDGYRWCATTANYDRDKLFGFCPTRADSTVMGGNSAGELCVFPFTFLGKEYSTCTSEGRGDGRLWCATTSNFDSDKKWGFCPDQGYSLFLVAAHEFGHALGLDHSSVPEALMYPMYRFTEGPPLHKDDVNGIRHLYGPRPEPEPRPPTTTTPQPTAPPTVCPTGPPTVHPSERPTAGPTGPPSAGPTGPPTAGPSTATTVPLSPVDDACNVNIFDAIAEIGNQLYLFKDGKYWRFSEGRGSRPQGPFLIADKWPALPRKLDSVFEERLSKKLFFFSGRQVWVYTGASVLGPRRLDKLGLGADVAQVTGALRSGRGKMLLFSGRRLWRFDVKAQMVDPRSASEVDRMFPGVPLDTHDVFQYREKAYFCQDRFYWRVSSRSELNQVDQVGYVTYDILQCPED
# Assay: NVS_ENZ_hMMP9: NovaScreen (NVS) Enzymatic Assay for human Matrix Metalloproteinase-9 (MMP9) (AID 2283190);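 note: cell-free recombinant MMP9 protease activity read by fluorescent substrate signal; active means inhibition seen as loss of fluorescence signal versus DMSO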
# Procedure, shortened: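 Cell-free fluorescence-intensity enzyme activity assay using extracted protein, read 1 h after dosing. Loss of signal versus DMSO baseline indicates inhibition; primary screen in duplicate at 25 uM, actives followed up in concentration series.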
Structure (SMILES),outcome,AC50
c1ccc2occc2c1,inactive,
Nc1nc(=S)c2[nH]cnc2[nH]1,,39.2 µM (active)
Cn1cnc2c1c(=O)[nH]c(=O)n2C,inactive,

# Target: human Phosphodiesterase 4A1 (PDE4A1), PDE4A (gene 5141) (UniProt P27815)
# Sequence (P27815 whole entry, looked up): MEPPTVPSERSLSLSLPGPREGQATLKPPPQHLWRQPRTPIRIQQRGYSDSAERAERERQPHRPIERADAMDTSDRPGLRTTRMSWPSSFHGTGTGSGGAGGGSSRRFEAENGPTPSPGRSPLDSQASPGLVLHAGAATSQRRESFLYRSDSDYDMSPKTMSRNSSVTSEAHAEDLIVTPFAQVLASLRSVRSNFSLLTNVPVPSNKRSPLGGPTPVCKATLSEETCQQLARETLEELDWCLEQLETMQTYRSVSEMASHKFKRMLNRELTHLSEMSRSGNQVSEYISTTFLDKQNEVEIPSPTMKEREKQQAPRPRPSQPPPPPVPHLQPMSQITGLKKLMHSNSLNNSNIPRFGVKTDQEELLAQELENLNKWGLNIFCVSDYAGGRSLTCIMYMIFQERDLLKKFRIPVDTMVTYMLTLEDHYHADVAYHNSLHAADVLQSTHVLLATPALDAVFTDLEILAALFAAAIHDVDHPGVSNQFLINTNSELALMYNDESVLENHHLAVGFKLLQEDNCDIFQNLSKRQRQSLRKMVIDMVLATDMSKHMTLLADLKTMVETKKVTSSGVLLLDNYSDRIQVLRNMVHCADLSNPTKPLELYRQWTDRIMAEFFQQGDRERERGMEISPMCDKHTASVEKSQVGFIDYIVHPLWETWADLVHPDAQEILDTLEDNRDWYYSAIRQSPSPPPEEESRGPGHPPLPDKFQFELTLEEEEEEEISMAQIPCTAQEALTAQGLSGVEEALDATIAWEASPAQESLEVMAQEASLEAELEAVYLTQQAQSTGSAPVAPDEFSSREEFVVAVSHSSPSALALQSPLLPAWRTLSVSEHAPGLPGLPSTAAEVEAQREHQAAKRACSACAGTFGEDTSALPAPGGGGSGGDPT
# Assay: NVS_ENZ_hPDE4A1: NovaScreen (NVS) Enzymatic Assay for human Phosphodiesterase 4A1 (PDE4A1) (AID 2283191)
# Procedure, shortened: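 Fluorescent substrate turnover by recombinant PDE4A1 read after 1 h by mobility-shift separation. Primary duplicate screen at 25 uM; hits retested in concentration series with a 50 uM maximum, relative to DMSO.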
Structure (SMILES),outcome,AC50
O=C1NC(=O)C(c2ccccc2)(c2ccccc2)N1,inactive,
CCCCc1nc2cccnc2n1Cc1ccc(-c2ccccc2-c2nnn[nH]2)cc1,,11.6 µM (active)
CN(C)CCCN(C)CCCN(C)C,inactive,
CN(C)C(=O)NC1(c2ccccc2)CCN(CCC[C@]2(c3ccc(Cl)c(Cl)c3)CCCN(C(=O)c3ccccc3)C2)CC1,inactive,
CCc1cc(C2=C(C(=O)O)N(c3ccccc3C(F)(F)F)S(=O)(=O)c3ccccc32)cc2c1OCO2,inactive,

# Target: cAMP-dependent protein kinase catalytic subunit alpha (Homo sapiens) (UniProt P17612)
# Assay: NVS_ENZ_hPKA: NovaScreen (NVS) Enzymatic Assay for human Protein Kinase A (PKA) (AID 2283192)
# Procedure, shortened: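 Cell-free kinase activity read by fluorescence after mobility-shift separation of substrate and product, 1 h post-dosing. Single-concentration duplicate screen (25 uM) preceded singleton concentration series (top 50 uM); loss of signal versus DMSO.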
row,Structure (SMILES),outcome
1,O=C(N[C@@H](c1ccccc1)[C@@H]1CCCCN1)c1cccc(C(F)(F)F)c1Cl,inactive
2,CC(C)(C)c1ccccc1,inactive
3,CN(C)C(=O)NC1(c2ccccc2)CCN(CCC[C@]2(c3ccc(Cl)c(Cl)c3)CCCN(C(=O)c3ccccc3)C2)CC1,inactive

# Target: human Phosphodiesterase 5 (PDE5), PDE5A (gene 8654) (UniProt O76074)
# Assay: NVS_ENZ_hPDE5: NovaScreen (NVS) Enzymatic Assay for human Phosphodiesterase 5 (PDE5) (AID 2283194)
# Procedure, shortened: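 Screening began in duplicate at 25 uM, with actives taken into concentration-response. Enzyme activity of recombinant PDE5 toward its substrate was measured at 1 h by fluorescence mobility-shift detection, relative to DMSO controls.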
Structure (SMILES),AC50,outcome
CS(=O)(=O)c1ccc([C@@H](C[C@H]2CCC(=O)C2)C(=O)Nc2cnccn2)cc1Cl,23.3 µM (active),
CCCCc1nc2cccnc2n1Cc1ccc(-c2ccccc2-c2nnn[nH]2)cc1,11.3 µM (active),
CCc1cc(C2=C(C(=O)O)N(c3ccccc3C(F)(F)F)S(=O)(=O)c3ccccc32)cc2c1OCO2,,inactive

# Target: human Phosphodiesterase 10 (PDE10), PDE10A (gene 10846) (UniProt Q9Y233)
# Sequence (Q9Y233 whole entry, looked up): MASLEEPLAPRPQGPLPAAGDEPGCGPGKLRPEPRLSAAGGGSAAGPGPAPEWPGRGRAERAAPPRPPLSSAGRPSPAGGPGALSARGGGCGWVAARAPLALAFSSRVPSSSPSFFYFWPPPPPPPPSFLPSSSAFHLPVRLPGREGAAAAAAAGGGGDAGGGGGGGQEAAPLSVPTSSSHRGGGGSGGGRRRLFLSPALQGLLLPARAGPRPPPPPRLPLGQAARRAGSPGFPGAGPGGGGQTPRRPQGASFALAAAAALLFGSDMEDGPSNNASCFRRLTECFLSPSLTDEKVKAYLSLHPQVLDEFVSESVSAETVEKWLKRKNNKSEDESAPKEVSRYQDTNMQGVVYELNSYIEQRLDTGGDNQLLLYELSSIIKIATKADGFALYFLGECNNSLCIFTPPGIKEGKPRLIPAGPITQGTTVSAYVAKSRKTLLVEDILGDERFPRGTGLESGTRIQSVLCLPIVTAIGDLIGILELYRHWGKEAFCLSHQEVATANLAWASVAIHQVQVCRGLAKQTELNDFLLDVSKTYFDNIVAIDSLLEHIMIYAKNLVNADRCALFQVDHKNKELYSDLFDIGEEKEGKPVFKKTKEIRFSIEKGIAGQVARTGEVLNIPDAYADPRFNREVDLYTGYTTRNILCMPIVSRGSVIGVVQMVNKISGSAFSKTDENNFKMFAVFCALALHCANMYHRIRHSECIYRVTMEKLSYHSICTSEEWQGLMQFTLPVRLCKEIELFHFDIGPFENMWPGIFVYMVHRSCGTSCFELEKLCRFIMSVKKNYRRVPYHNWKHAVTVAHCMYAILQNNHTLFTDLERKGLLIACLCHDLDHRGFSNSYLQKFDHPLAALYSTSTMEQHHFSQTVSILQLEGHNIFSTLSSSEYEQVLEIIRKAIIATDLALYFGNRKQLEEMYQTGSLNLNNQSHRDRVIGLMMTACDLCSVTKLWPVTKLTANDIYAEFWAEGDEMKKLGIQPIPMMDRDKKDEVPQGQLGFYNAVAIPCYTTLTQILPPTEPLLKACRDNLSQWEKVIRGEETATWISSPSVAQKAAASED
# Assay: NVS_ENZ_hPDE10: NovaScreen (NVS) Enzymatic Assay for human Phosphodiesterase 10 (PDE10) (AID 2283195)
# Procedure, shortened: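 Readout is fluorescence intensity following electrophoretic mobility-shift separation, 1 h after dosing of isolated PDE10A protein. Hits meeting a preset threshold at 25 uM went to concentration series (max 50 uM), analysed relative to DMSO.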
Structure (SMILES),AC50,outcome
CCCCc1nc2cccnc2n1Cc1ccc(-c2ccccc2-c2nnn[nH]2)cc1,13 µM (active),
CN(C)CCCN(C)CCCN(C)C,,inactive
CCc1cc(C2=C(C(=O)O)N(c3ccccc3C(F)(F)F)S(=O)(=O)c3ccccc32)cc2c1OCO2,,inactive

# From PubChem BioAssay (EPA / NIEHS)
